Experiments:
Test in all cases: log2 ratio of Biotin-Ahx-Ub-VS probe labelling (fragment/DMSO); higher = less target engagement (more negative = stronger competition), active = hit call of the paper (q ≤ 0.05, log2 ratio ≤ -1)
Settings in all cases: compound concentration: 200 uM; treatment time: 3 h
USP34 = USP34 (UniProt Q70CQ2)
Summary of the method: (§1)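 Triplicate samples of HEK293T lysate, 495 µg each, received fragment at 200 µM or vehicle for 3 h, followed by Biotin-Ahx-Ub-VS (0.5 µM final) for 1 h. After NeutrAvidin enrichment of labelled DUBs and LysC/trypsin digestion, peptides were run by diaPASEF LC-MS/MS. The values are average log2 fragment/vehicle ratios from global-median-normalised Spectronaut label-free quantities, tested by unpaired t-test on proteins having ≥2 unique peptides.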

USP36 = biological target: T1, USP36 (UniProt Q9P275)
T1 sequence (whole entry): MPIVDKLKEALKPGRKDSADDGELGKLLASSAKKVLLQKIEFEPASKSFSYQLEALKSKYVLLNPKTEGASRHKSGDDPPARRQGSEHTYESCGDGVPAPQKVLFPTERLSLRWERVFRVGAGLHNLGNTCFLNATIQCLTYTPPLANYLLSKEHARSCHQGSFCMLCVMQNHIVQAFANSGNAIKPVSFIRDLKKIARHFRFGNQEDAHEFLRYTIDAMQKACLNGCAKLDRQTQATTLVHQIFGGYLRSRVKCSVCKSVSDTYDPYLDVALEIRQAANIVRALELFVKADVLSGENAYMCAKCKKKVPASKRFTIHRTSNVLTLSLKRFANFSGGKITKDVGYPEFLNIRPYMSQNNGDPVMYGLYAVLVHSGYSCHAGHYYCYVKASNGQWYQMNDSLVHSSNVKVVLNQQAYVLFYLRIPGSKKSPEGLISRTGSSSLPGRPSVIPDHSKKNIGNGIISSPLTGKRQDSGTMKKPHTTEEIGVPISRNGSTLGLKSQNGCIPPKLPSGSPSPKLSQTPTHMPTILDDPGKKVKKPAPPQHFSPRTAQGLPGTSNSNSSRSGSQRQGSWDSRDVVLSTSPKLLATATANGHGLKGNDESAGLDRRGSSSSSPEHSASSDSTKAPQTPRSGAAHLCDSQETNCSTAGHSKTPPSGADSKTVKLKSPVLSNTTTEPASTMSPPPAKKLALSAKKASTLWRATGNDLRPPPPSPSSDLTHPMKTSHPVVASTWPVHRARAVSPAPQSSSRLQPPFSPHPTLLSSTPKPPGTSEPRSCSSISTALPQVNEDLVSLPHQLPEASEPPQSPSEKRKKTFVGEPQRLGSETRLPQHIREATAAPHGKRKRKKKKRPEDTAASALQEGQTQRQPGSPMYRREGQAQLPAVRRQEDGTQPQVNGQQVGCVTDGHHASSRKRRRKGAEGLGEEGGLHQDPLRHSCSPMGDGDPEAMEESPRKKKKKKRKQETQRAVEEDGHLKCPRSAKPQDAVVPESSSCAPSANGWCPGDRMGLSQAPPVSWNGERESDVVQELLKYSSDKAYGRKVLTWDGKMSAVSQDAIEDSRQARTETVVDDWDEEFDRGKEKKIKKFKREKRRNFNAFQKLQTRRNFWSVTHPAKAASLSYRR
Summary of the method: as §1

USP38 = biological target: T2, USP38 (UniProt Q8NB14)
T2 sequence (whole entry): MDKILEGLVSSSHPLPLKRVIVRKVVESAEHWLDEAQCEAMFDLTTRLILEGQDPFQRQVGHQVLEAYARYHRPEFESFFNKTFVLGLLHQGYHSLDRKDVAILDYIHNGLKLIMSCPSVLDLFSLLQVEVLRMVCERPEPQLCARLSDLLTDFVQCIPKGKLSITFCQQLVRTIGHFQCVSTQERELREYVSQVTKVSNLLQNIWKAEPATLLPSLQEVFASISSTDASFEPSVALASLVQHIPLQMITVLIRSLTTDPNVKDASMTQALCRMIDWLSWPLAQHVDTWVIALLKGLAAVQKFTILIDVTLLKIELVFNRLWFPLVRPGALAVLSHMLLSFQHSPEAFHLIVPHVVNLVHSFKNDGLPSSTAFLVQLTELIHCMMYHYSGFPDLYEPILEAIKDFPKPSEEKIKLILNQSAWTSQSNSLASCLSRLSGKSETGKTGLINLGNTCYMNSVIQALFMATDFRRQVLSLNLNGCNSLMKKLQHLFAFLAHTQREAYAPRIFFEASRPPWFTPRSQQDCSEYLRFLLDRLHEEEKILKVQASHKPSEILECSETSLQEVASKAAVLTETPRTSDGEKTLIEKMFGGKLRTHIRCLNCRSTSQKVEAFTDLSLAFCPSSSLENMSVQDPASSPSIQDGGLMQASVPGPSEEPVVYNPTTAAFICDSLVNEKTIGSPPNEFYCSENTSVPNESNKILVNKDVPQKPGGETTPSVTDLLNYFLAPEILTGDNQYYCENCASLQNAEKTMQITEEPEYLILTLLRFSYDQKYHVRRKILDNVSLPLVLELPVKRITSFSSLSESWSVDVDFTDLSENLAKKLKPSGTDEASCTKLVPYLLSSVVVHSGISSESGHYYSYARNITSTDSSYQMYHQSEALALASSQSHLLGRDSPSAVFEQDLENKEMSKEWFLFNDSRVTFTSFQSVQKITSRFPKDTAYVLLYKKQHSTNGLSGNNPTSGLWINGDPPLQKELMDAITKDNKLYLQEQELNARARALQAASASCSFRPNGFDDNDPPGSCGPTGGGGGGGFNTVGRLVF
Summary of the method: as §1

USP39 = biological target: T3, USP39 (UniProt Q53GS9)
T3 sequence (whole entry): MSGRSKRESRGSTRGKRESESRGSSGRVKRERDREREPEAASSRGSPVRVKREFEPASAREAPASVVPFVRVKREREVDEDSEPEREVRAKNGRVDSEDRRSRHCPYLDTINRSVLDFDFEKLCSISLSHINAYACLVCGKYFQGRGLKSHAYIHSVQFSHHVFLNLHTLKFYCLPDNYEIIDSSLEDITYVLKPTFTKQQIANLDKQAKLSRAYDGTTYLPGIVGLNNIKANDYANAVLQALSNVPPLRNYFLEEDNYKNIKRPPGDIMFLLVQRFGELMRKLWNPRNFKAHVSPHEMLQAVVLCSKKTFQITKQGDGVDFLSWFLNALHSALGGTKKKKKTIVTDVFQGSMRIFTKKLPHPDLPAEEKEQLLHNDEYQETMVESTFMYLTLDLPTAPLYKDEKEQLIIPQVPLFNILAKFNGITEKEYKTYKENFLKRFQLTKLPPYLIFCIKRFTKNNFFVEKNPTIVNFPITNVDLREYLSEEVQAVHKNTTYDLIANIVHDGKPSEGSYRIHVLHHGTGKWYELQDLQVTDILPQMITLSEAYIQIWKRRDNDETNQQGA
Summary of the method: as §1

USP4 = biological target: T4, USP4 (UniProt Q13107)
T4 sequence (whole entry): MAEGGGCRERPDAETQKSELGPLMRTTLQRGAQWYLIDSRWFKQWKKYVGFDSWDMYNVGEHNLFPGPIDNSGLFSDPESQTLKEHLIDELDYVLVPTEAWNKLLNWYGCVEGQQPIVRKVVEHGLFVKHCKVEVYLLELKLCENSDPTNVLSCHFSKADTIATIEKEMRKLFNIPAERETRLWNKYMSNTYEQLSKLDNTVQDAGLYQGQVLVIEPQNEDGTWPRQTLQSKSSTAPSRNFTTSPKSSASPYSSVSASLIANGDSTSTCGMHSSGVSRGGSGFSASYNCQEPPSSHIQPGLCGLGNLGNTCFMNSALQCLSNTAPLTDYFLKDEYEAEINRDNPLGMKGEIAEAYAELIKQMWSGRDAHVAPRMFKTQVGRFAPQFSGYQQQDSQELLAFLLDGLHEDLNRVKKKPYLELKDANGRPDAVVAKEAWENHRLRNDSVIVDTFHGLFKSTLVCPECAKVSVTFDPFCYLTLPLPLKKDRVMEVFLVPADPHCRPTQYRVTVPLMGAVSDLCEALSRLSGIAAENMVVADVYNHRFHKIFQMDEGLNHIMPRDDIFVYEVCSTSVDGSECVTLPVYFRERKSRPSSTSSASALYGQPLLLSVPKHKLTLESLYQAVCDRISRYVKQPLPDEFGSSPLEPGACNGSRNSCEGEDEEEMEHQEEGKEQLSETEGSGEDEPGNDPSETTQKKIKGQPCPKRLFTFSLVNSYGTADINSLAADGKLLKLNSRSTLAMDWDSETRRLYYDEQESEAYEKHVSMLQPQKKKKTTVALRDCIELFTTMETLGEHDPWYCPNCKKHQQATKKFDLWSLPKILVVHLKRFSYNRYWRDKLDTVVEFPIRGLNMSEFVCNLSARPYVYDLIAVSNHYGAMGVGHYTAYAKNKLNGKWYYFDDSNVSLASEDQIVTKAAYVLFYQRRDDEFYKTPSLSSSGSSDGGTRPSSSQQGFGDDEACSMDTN
Summary of the method: as §1

Measured: log2 ratio of Biotin-Ahx-Ub-VS probe labelling

Chain of USP34 (Q70CQ2 whole entry, the tested form may be a part): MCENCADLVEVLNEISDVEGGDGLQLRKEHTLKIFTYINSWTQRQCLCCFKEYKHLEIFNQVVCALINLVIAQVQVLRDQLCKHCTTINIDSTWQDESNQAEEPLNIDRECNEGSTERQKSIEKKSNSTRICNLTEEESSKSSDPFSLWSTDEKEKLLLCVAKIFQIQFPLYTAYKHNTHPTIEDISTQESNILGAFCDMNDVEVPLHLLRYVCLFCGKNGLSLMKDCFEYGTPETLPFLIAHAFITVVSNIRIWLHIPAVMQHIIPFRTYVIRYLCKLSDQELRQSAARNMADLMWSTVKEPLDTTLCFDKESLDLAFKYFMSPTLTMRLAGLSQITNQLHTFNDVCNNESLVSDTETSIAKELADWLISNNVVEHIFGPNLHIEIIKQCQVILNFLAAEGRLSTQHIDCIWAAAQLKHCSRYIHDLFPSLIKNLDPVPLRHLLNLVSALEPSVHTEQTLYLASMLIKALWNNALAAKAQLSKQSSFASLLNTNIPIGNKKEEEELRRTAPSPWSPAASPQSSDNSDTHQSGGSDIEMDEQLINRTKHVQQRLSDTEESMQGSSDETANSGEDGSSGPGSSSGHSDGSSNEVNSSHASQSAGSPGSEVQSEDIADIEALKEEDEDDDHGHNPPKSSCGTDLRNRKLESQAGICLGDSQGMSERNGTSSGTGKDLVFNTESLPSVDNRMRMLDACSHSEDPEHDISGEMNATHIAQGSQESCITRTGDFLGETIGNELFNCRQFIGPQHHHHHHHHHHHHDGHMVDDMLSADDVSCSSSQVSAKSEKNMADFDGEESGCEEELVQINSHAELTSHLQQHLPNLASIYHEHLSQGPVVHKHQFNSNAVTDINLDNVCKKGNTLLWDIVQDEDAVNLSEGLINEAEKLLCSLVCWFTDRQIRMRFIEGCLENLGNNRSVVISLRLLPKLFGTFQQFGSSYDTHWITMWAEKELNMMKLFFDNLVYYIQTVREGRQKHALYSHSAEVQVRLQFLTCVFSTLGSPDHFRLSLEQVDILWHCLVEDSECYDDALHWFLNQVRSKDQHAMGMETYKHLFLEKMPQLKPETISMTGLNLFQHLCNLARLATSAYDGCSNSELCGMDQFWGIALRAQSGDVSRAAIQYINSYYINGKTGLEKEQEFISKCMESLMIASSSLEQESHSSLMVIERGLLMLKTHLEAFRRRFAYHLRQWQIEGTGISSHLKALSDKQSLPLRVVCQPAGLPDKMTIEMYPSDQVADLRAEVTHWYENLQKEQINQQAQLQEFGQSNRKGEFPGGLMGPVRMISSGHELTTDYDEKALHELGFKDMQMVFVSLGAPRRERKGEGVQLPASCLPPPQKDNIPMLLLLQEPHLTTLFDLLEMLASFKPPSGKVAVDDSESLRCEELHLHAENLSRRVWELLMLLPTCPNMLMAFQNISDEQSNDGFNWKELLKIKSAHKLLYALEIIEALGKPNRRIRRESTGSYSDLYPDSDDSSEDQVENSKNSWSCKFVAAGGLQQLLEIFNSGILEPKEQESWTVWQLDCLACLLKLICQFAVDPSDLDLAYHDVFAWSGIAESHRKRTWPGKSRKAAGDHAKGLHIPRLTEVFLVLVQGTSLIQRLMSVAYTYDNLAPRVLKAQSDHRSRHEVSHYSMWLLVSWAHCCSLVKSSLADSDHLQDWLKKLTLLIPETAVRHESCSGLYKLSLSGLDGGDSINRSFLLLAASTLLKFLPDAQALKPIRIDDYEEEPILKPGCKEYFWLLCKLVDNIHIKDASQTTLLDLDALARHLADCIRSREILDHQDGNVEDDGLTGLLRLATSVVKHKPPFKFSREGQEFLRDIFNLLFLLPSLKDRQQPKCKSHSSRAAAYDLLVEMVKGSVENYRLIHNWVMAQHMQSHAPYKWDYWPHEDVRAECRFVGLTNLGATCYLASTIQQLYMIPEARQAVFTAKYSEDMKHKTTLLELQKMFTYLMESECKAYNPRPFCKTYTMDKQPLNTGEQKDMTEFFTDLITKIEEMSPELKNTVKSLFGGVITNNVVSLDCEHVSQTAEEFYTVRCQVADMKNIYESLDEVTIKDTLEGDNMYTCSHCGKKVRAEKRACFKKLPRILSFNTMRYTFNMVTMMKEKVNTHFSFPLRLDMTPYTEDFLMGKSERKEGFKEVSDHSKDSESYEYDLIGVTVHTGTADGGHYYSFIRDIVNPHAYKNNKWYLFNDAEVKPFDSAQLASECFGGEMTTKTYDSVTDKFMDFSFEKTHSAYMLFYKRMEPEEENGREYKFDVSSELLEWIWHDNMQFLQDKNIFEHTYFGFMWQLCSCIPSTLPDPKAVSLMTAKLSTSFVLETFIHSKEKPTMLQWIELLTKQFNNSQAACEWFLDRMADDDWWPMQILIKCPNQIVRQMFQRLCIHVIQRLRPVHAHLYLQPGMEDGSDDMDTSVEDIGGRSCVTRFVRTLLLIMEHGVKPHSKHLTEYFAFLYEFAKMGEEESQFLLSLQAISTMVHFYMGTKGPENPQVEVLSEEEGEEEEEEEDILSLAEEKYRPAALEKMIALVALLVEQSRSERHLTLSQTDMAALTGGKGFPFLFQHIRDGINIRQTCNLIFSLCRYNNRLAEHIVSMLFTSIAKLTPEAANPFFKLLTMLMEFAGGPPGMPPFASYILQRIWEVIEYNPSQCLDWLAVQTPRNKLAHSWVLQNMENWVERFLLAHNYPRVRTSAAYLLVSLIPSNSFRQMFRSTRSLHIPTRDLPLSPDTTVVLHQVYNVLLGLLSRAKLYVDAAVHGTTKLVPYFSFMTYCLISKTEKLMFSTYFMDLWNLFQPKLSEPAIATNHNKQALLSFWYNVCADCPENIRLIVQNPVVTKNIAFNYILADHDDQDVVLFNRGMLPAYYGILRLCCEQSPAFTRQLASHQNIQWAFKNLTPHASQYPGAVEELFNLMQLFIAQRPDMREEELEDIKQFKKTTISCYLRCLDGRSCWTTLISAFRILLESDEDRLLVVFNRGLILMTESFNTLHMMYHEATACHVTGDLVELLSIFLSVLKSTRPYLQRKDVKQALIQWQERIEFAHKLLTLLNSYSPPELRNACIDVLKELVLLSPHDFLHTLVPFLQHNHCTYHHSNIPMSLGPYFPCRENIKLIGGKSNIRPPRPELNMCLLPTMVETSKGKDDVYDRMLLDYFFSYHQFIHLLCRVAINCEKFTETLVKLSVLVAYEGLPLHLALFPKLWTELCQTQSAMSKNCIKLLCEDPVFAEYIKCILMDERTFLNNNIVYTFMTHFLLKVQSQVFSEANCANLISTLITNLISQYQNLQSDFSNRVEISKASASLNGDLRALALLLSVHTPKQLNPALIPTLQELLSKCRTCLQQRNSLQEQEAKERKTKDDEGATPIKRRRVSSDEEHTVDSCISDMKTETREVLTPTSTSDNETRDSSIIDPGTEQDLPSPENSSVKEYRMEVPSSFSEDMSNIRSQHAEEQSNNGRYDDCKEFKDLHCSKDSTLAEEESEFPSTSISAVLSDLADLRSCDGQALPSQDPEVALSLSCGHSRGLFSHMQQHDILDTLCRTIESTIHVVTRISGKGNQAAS

Cl.O=C(CCl)N1CCC(Cc2nccs2)C1 (stereo not given)
inactive: USP34 0.132 | USP36 -0.0197 | USP38 0.0569 | USP39 0.0712 | USP4 -0.165
